Active and inactive are the calls of the source.
Legend:
[1] = small molecules captured by biotinylated probe aFSTL3 – biochemical, small-molecule microarray, fluorescence 635/667, stem cell growth factor project, primary screen (AID 1064); conditions: higher = more signal;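 note: measures binding of the biotinylated anti-FSTL3 antibody to printed compounds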
[2] = binders from COS7 lysate, DM2A8 probe, primary screen, torsin A project, cell lysate, small-molecule microarray, fluorescence 635/667 (AID 1065); conditions: higher = more signal, COS7 lysate expressing mutant human TOR1A
[3] = small molecules captured by biotinylated probe aFGF2 – biochemical, small-molecule microarray, fluorescence 635/667, stem cell growth factor project, primary screen (AID 1067); conditions: higher = more signal;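 note: measures binding of biotinylated aFGF2 protein to printed compounds on slides; z-score merges feature fluorescence and signal-to-noise across triplicate slides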
[4] = small molecules captured by biotinylated probe aFGF10 – biochemical, small-molecule microarray, fluorescence 635/667, stem cell growth factor project, primary screen (AID 1071); conditions: higher = more signal;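 note: score merges 667 nm spot intensity and signal to noise from triplicate slides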
[5] = molecular target: Neurogenic locus notch homolog protein 2 (Homo sapiens) (UniProt Q04721); assay: small molecules binding Notch2 protein – biochemical, small-molecule microarray, 635 nm fluorescence, stem cell growth factors, primary screen (AID 1073); conditions: higher = more signal
Chain of Neurogenic locus notch homolog protein 2 (Homo sapiens) (Q04721 whole entry, looked up, canonical isoform): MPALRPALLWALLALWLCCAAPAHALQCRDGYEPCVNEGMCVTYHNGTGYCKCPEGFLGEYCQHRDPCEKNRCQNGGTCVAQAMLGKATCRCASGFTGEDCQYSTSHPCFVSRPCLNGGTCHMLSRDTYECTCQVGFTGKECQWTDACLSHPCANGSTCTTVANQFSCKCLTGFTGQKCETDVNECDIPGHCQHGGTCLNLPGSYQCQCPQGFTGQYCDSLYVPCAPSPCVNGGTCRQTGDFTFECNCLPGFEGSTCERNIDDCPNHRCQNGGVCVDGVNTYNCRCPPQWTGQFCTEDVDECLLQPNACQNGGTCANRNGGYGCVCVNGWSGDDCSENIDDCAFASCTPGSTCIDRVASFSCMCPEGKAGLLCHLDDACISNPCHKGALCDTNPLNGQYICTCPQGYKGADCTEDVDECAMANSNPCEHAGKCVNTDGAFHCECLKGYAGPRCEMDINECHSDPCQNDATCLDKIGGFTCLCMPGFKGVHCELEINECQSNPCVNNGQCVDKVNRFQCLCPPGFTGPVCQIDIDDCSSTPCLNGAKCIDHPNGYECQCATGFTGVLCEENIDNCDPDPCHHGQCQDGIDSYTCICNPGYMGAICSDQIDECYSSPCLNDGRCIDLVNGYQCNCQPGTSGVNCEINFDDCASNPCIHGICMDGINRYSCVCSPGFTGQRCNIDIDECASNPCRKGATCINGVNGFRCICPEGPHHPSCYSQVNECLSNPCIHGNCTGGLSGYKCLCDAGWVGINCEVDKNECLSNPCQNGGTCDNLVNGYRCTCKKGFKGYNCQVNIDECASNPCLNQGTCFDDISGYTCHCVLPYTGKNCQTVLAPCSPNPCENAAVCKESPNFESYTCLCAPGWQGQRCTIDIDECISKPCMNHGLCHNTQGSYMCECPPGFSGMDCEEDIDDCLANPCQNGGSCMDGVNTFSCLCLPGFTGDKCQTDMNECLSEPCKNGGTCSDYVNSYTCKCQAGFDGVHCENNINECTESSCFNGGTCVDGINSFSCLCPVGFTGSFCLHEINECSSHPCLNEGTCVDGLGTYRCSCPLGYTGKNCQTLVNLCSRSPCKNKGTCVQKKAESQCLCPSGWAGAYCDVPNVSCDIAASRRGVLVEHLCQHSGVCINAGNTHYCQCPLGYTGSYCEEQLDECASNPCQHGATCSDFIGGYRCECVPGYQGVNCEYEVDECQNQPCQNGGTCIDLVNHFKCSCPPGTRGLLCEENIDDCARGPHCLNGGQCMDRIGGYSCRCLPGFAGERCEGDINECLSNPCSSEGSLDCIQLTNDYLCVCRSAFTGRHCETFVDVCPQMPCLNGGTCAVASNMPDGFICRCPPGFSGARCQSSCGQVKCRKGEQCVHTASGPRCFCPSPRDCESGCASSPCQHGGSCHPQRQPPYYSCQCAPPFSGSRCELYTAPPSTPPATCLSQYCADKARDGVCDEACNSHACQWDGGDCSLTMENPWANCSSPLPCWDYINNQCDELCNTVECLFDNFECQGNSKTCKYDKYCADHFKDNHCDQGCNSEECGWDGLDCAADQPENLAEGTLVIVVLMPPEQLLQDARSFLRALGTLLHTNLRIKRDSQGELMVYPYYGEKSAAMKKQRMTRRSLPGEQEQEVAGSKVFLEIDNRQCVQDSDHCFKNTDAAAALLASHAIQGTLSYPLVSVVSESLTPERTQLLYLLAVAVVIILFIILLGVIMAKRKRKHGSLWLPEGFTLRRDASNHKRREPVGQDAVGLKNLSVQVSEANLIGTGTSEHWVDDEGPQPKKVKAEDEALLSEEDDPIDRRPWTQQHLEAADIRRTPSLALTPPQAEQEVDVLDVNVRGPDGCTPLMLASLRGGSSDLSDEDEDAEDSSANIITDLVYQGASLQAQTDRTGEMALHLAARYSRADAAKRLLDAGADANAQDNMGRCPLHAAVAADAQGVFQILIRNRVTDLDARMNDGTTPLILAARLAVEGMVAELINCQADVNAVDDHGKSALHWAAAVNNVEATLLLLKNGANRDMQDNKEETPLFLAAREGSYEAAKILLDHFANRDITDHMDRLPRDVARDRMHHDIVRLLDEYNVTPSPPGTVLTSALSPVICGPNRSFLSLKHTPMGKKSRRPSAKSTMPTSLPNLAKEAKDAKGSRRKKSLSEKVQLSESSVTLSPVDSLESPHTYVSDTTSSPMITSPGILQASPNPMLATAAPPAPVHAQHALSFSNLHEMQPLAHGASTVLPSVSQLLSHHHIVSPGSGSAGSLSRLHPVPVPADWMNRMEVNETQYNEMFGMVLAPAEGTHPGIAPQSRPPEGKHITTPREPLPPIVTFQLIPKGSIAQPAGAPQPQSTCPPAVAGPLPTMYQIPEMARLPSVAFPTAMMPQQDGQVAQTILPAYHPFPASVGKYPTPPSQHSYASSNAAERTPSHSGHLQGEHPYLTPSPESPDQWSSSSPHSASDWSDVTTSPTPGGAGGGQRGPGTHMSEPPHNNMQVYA

[6] = molecular target: Pro-neuregulin-1, membrane-bound isoform (Homo sapiens) (UniProt Q02297); assay: small molecules binding neuregulin-1 protein – biochemical, small-molecule microarray, fluorescence 635/667, psychiatric disease protein project, primary screen (AID 1075); conditions: NRG1 binding, 635 nm fluorescence, higher = more signal;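 note: score combines 667 nm spot fluorescence with signal to noise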
Chain of Pro-neuregulin-1, membrane-bound isoform (Homo sapiens) (Q02297 whole entry, looked up, the tested form may be a part, canonical isoform): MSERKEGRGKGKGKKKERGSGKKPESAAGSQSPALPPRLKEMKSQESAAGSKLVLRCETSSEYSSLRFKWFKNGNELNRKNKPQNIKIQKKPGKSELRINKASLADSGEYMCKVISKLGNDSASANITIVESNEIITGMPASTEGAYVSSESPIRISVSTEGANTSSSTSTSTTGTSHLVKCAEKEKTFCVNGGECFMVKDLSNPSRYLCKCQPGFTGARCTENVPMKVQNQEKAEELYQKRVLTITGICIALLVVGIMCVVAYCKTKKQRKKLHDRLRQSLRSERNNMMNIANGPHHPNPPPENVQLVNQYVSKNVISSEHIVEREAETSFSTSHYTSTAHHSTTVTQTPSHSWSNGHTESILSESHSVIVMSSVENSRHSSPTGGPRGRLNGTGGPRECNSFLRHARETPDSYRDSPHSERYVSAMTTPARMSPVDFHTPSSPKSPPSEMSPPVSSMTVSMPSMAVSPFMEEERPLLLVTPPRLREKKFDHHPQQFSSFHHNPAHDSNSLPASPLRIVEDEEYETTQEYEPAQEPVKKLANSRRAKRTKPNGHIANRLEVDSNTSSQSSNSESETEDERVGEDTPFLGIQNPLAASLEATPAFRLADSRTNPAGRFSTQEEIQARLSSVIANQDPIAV

[7] = system: Neuregulin-1 EGF-like domain; assay: small molecules binding NRG1 EGF domain – biochemical, small-molecule microarray, 635 nm fluorescence, primary screen (AID 1081); conditions: higher = more signal;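 note: binding of the protein to compounds printed on small-molecule microarray slides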
[8] = FRG1 expression reporter modulators in myotubes – cell-based, C2C12 myotubes, firefly/Renilla luciferase, luminescence, FRG1 inhibition for FSHD, primary screen (AID 1084); conditions: FRG1 promoter luciferase, higher = more signal, called active from +8 up or from −8 down
[9] = small molecules captured by biotinylated probe aFST – biochemical, small-molecule microarray, fluorescence 635/667, stem cell growth factor project, primary screen (AID 1086); conditions: higher = more signal;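 note: score merges 667 nm fluorescence with signal-to-noise of each printed compound spot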
[10] = binders of probe aHhip on microarray, primary screen, stem cell growth factor project, biochemical, small-molecule microarray, fluorescence 635/667 (AID 1087); conditions: higher = more signal;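 note: score merges spot fluorescence at 667nm with spot signal to noise ratio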
[11] = system: PRMT1 (protein arginine N-methyltransferase 1); assay: small molecules binding arginine methyltransferase PRMT1 – biochemical, small-molecule microarray, 635 nm fluorescence, primary screen (AID 1088); conditions: higher = more signal;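 note: binding of Prmt1 protein to compounds spotted on small-molecule microarray slides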
[12] = growth effects on S. cerevisiae YJM789 – YJM789 clinical isolate, OD600, 24 h, basal, primary screen (AID 1089); conditions: higher = more signal, called active from +8 up or from −8 down;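 note: growth of clinical yeast isolate S. cerevisiae YJM 789 seeded 1000 cells per well; test concentration not given here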
[13] = S. pombe growth modifiers, basal conditions – strain 972, OD600, 24 h, no modulator, primary screen (AID 1090);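 note: basal condition with compound alone and no growth modifier present; test concentration not given here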; conditions: S. pombe 972 growth, higher = more signal, called active from +8 up or from −8 down
[14] = budding yeast growth modifiers under rapamycin – strain BY4716, OD600, 96 h, primary screen (AID 1091); note: test concentration not given here; conditions: S. cerevisiae BY4716 + rapamycin, higher = more signal, called active from +8 up or from −8 down
[15] = molecular target: Torsin-1A-interacting protein 2 (Homo sapiens) (UniProt Q8NFQ8); assay: small molecules binding lysate-expressed LULL1 – cell lysate, human LULL1 lysate, 635/667 nm fluorescence, primary screen (AID 1092); conditions: small-molecule microarray, hLULL1 lysate binding, 635 nm fluorescence; higher = more signal;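 note: probe is lysate of COS7 cells overexpressing human LULL1; score merges per-feature 667 nm fluorescence with signal-to-noise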
Chain of Torsin-1A-interacting protein 2 (Homo sapiens) (Q8NFQ8 whole entry, looked up): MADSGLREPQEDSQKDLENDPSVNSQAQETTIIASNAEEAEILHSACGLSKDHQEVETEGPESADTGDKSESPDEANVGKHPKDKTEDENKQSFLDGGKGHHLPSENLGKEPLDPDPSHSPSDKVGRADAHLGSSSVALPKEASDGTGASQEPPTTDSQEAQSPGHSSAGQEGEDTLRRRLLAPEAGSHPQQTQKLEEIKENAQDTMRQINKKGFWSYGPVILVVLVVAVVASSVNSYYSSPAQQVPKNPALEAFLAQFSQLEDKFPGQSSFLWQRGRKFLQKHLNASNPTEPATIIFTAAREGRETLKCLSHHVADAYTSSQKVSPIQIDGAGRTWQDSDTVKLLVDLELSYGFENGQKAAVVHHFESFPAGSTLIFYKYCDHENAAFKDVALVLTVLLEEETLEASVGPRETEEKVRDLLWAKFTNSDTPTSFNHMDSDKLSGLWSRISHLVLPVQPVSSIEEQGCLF

[16] = optical density change of DRC41 E. coli – strain DRC41, OD650, 24 h, E. coli filamentation project, primary screen (AID 1093);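 note: MC1000 strain lacking acrAB efflux and sulA so SOS filamentation is blocked; test concentration not given here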; conditions: E. coli DRC41 growth, higher = more signal, called active from +8 up or from −8 down
[17] = probe aLefty2 binding to arrayed compounds – biochemical, biotinylated probe, 635/667 nm fluorescence, primary screen (AID 1094); conditions: small-molecule microarray, higher = more signal;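 note: score merges spot fluorescence near 667 nm with spot signal-to-noise ratio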
[18] = system: Noggin (protein binding on small-molecule microarray); assay: small molecules binding Noggin protein – biochemical, 635/667 nm fluorescence, primary screen (AID 1095); conditions: 635 nm fluorescence, higher = more signal;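 note: score merges 667 nm feature fluorescence with signal to noise over triplicate slides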
[19] = molecular target: Neurogenic locus notch homolog protein 3 (Homo sapiens) (UniProt Q9UM47); assay: small molecules binding NOTCH3 protein – biochemical, 635/667 nm fluorescence, primary screen (AID 1096); conditions: small-molecule microarray, 635 nm fluorescence, higher = more signal
[20] = probe aEGFR binding to arrayed compounds – biochemical, biotinylated probe, 635/667 nm fluorescence, primary screen (AID 1097); conditions: small-molecule microarray, higher = more signal;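 note: probe is a biotinylated anti-EGFR antibody binding compounds printed on slides; score combines fluorescence near 667 nm and signal to noise of each spot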

| Compound | composite z-score [1] | composite z-score [2] | composite z-score [3] | composite z-score [4] | composite z-score [5] | composite z-score [6] | composite z-score [7] | z-score [8] | composite z-score [9] | composite z-score [10] | composite z-score [11] | z-score [12] | z-score [13] | z-score [14] | composite z-score [15] | z-score [16] | composite z-score [17] | composite z-score [18] | composite z-score [19] | composite z-score [20] |
| --- | --- | --- | --- | --- | --- | --- | --- | --- | --- | --- | --- | --- | --- | --- | --- | --- | --- | --- | --- | --- |
| Cc1ccc(S[C@]2(C(=O)NC3CC3)CC(=O)N(Cc3ccccc3C(F)(F)F)[C@@H]2c2ccc(CO)cc2I)cc1 | 1.38 | 0.15 | -0.0139 | 0.152 | -1.13 | 0.37 | 1.2 | -0.967 (inactive) | 0.0584 | 0.219 | 0.279 | -1.31 (inactive) | -4.68 (inactive) | 2.34 (inactive) | 1.1 | -0.195 (inactive) | 0.244 | -0.536 | -0.654 | -0.0899 |
| CCCCCN1CC=CC23O[C@@H]4/C=C\CCC(C)OC(=O)C4[C@H]2C(=O)N(CCCO)[C@@H]3C1=O (stereo not given in full) | 0.499 | 2.09 | -0.128 | -1.37 | -1.28 | 1.57 | 1.15 | 0.356 (inactive) | -0.61 | -0.261 | -0.418 | -1.3 (inactive) | -1.58 (inactive) | -0.544 (inactive) | 0.818 | 1.77 (inactive) | -0.441 | -1.44 | -1.17 | -0.262 |
| COCCCNC(=O)[C@@]1(CCS(=O)(=O)c2ccccc2)N=C(c2ccc(OCCCO)cc2)O[C@H]1c1ccccc1CN=[N+]=[N-] | 1.06 | 0.865 | 0.331 | 1.12 | 1.25 | 1.01 | 1.22 | -0.891 (inactive) | 1.25 | 0.0515 | 1.54 | -1.61 (inactive) | -1.21 (inactive) | 0.468 (inactive) | 2.65 | 2.4 (inactive) | 0.568 | 1.9 | 1.07 | 0.242 |
| O=C(NCc1ccccc1)[C@@H]1c2ccccc2C(=O)N(Cc2ccccc2Cl)[C@H]1c1ccc(CO)cc1 | 0.389 | 0.658 | 0.0139 | 0.124 | 1.21 | 0.887 | 1.25 | -2.93 (inactive) | 0.893 | 0.0623 | 1.41 | -0.21 (inactive) | -1.82 (inactive) | -1.49 (inactive) | 2.69 | 2.1 (inactive) | 0.054 | 1.17 | 1.05 | 0.103 |
| CC(C)(C)OC(=O)CC[C@]1(C(=O)NCc2ccccc2)N=C(c2ccc(OCCCO)cc2)O[C@H]1c1ccccc1N=[N+]=[N-] | 1.4 | 1.11 | 0.231 | 0.907 | 1.65 | 1.91 | 1.26 | 1.14 (inactive) | 1.62 | -0.248 | 1.55 | -0.182 (inactive) | -0.654 (inactive) | 2.97 (inactive) | 3.41 | 0.876 (inactive) | 0.782 | 1.69 | 1.02 | 0.593 |
| Cc1ccc(S[C@]2(C(=O)NCC(C)C)CC(=O)N(C(C)C)[C@@H]2c2ccc(CO)cc2)cc1 | -1.02 | -0.691 | -0.083 | -0.293 | -0.625 | -0.517 | -0.0249 | -0.781 (inactive) | 0.272 | 0.271 | 0.493 | 0.588 (inactive) | -2.12 (inactive) | -0.942 (inactive) | -0.219 | 0.538 (inactive) | -0.0193 | -0.197 | -0.534 | -0.175 |
| O=C(O)[C@H]1C[C@H]2C(=O)N[C@@H](Cc3ccccc3)C(=O)N2[C@H]1c1ccc(O)cc1 | 1.01 | 0.419 | -0.0943 | -0.769 | -1.42 | 0.511 | 1.24 | 1.02 (inactive) | 0.16 | -0.136 | 1.32 | -0.261 (inactive) | -0.784 (inactive) | -0.322 (inactive) | 2.54 | 0.906 (inactive) | -0.0572 | 0.108 | 0.321 | 0.064 |
| COc1ccc([Si](C)(C)[C@@H]2[C@@H](CCn3cc(CCO)nn3)O[C@]3(C(=O)N(Cc4ccc(N5C(=O)c6cccc7cccc5c67)cc4)c4ccccc43)[C@H]2C)cc1 | -0.279 | 0.749 | -0.0656 | -0.0139 | 0.142 | 1.26 | 0.742 | -3.48 (inactive) | 0.299 | 0.154 | 1.51 | 0.0277 (inactive) | 0.858 (inactive) | 12.7 (active) | 0.986 | 2.61 (inactive) | -0.0564 | 0.376 | 0.802 | -0.0138 |
| C=C(/C(=C/C[C@H](OC(C)=O)c1cccc(OCCO)c1)c1cc(C(=O)OC)ccc1OC)C(C)C | 0.037 | 0.0106 | -0.128 | 0.437 | -1.02 | 1.04 | 0.274 | -0.698 (inactive) | -0.24 | 0.0623 | 0.359 | 0.0359 (inactive) | -1.37 (inactive) | -0.954 (inactive) | 0.41 | 1.73 (inactive) | -0.189 | -0.0168 | -0.609 | -0.191 |
| CCCCC(=C=CC[C@@H](O)c1ccc(OCCO)cc1)C[C@@H](O)c1cc(Cl)cc(Cl)c1O | -0.12 | 0.0464 | -0.0924 | 0.458 | -0.0054 | 1.26 | 0.597 | -2.98 (inactive) | 0.0049 | 0.0007 | 0.21 | -2.58 (inactive) | -6.3 (inactive) | -1.39 (inactive) | 1.36 | 1.97 (inactive) | -0.057 | 0.988 | -0.174 | 0.24 |

From PubChem BioAssay
